Source: PubChem (National Center for Advancing Translational Sciences (NCATS))
Most compounds without a hit are left out; they make up all but 8.7% or so of the library.
Sfp inh – Sfp phosphopantetheinyl transferase inhibition. Q9F4F7. 3.5% of 310,000 active. Biochemical Sfp PPTase activity, qHTS. Potency, µM, for inactives: largest response in the series, negative = inhibition, hits mostly inhibitors;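 also: the enzyme is Sfp with the accession as filed and its product quenches rhodamine fluorescence; 0% = enzyme reaction without inhibitor and -100% = no enzyme wells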
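Fluorescence-quenching assay: 15 nM Sfp-PPTase preincubated 15 min at room temperature with compound, then 5 uM rhodamine-CoA and 12.5 uM BHQ-2-labelled YbbR peptide added. Fluorescence (ex 525/em 598 nm) read at start and after 30 min; difference gives rate.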
ALOX12 inh – ALOX12 (human) lipoxygenase inhibition; AID 1671190; 1.1% of 580,000 active; Potency, µM (titrated, usually from 108 µM), for inactives: at the highest dose activity change, negative = inhibition, most hits filed as inhibitors; purified 12hLO, xylenol orange hydroperoxide absorbance; P18054; also: % is scaled to controls: 0 for no effect and ±100 for the full control effect
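Hydroperoxide product was detected by ferrous iron/xylenol orange as the 573 to 405 nm absorbance ratio. Arachidonic acid at 40 uM (final) was turned over for 30 min at room temperature by 150 nM human 12hLO, pH 7.0 Hepes buffer, after 15 min compound preincubation.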
JMJD2A Tudor inh – blocks the human JMJD2A Tudor domain | O75164 | AlphaScreen JMJD2A-Tudor / H3K4me3 peptide binding | Potency, µM (doses to about 114 µM), without a hit: at the top dose activity change, negative = inhibition, most hits filed as inhibitors | 4.4% of 390,000 active; also: % is scaled to controls: 0 for no effect and ±100 for the full control effect; nearly all actives have a fitted effect of over 50% in size
Target sequence (O75164 whole entry, looked up, the tested form may be a part): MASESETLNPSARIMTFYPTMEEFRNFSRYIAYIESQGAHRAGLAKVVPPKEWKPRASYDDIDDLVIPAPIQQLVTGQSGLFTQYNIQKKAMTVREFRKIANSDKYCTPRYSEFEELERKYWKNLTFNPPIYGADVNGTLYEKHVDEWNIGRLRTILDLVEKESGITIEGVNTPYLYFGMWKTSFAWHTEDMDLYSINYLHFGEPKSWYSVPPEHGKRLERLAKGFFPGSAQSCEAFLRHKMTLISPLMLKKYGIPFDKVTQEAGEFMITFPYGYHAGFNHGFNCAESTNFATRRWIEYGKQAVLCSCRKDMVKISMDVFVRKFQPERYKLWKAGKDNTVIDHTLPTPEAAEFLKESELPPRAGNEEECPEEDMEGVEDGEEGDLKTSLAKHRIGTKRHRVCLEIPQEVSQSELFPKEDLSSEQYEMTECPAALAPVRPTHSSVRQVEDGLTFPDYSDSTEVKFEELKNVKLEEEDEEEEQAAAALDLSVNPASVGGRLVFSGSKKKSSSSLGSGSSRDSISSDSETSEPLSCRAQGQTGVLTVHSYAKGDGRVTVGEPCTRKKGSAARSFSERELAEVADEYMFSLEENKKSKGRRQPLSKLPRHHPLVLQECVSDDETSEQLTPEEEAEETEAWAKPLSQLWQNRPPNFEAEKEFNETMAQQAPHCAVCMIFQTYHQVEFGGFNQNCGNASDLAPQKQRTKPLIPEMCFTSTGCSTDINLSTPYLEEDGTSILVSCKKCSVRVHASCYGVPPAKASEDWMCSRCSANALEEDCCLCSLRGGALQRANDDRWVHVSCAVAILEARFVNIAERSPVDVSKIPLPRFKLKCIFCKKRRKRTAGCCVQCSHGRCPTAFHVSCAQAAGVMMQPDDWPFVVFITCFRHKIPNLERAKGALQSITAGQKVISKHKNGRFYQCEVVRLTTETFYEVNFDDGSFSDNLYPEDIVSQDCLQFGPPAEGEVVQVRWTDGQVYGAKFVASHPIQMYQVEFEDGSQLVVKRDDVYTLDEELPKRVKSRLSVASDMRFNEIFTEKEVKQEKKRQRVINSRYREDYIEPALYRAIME
HP1b chromo inh – HP1-beta chromodomain-methylated histone interaction inhibition. AlphaScreen HP1-beta / biotin-H3K9me3 peptide binding. AID 540317. 0.56% of 390,000 active. P83916. Potency, µM (top dose mostly 114 µM), for inactives: at the highest dose activity change, negative = inhibition, usual class: inhibitors; also: nearly all actives have a fitted effect of over 70% in size
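Compound inhibition of the preformed complex between 50 nM HP1-beta and 50 nM biotinylated H3K9me3 peptide was read by AlphaScreen. Buffer was PBS pH 7.4 with 0.01% Tween-20. Incubations ran 30 min at room temperature, with 10 ug/mL donor/acceptor beads.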
BAZ2B inh – BAZ2B (human) inhibition; Q9UIF8; AlphaScreen BAZ2B-H3K14Ac peptide displacement; Potency, µM (series often up to 114 µM), without a hit: at the top dose activity change, negative = inhibition, hits mostly inhibitors; 4.4% of 360,000 active; AID 504333; also: % is scaled to controls: 0 for no effect and ±100 for the full control effect; nearly all actives have a fitted effect of over 60% in size
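AlphaScreen luminescence quantifies BAZ2B engagement of H3K14Ac peptide; the protein and biotinylated peptide are both at 50 nM final, buffer PBS pH 7.4 with 0.01% Tween-20, all steps at room temperature.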
G9a inh – inhibitors of human histone lysine methyltransferase G9a. Q96KQ7. G9a H3K9 monomethylation, AlphaScreen, 2 h. Potency, µM (highest dose often 102 µM), inactives show at the top dose activity, negative = inhibition, hits mostly inhibitors. 8.8% of 350,000 active. AID 504332; also: % is scaled to controls: 0 for no effect and ±100 for the full control effect; nearly all actives have a fitted effect of over 75% in size
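Step 1: enzyme (final 20 nM) with compound, 15 min RT. Step 2: substrate peptide 500 nM and SAM 20 uM, 2 h RT. Step 3: anti-H3K9me1 antibody and AlphaScreen beads, 10 min, then plate read.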
* marks the source's active call; other numbers are inactive results; ? = inconclusive; nt = no result given; ! = not active in a repeat; [ ] = remark or other dose. Calls follow the shape of the dose curve; as a rule, active = well fitted curve in the direction sought with a large enough effect; inconclusive = small, poorly fitted or top-dose-only effect, or another doubt; inactive = no such curve, though single readings can be large; an effect the other way counts as inactive or inconclusive. Potency is read from the fitted curve at half-maximal effect.

SMILES	Sfp inh	ALOX12 inh	JMJD2A Tudor inh	HP1b chromo inh	BAZ2B inh	G9a inh
CC(C)N(Cc1ccccc1)C(=O)COC(=O)c1ccc(F)cc1F	nt	11.8%	nt	nt	nt	nt
O=c1[nH]c(C2CCN(S(=O)(=O)c3ccccc3)CC2)nc2c1nnn2Cc1ccccc1	-7.0%	-29.1%	50.1µM*	1.0%	-8.9%	?
O=C(NC(=S)NN1CCCCC1c1cccnc1)c1ccc(Cl)cc1Cl (stereo not drawn)	9.7%	45.7%	-23.8%	22.7%	-4.5%	70.8µM*
CCOC(=O)C1CCN([C@H]2CS(=O)(=O)C[C@@H]2S(=O)(=O)c2ccc(F)cc2)CC1	nt	-26.8%	nt	nt	nt	nt
COc1cc(OC)cc(-c2c(C#Cc3ccsc3)c3cc(-c4ccc(CN5CCOCC5)cc4)ccc3n2C)c1	nt	-29.5%	-17.3%	22.8%	nt	nt
Cc1ccc(OCCCCN2CCC(C)CC2)cc1	-17.6%	nt	3.16µM*	?	50.1µM*	-32.3%
O=C(c1csc(Nc2cccc3ccccc23)n1)N1CCCC1	-27.3%	?	-27.3%	15.9%	39.8µM*	-12.6%[59 µM]
Cc1ccc(SCC(=O)Nc2ccc(-c3nnc(-c4ccco4)o3)cc2)cc1	12.1%	8.3%	?	5.8%	-36.8%	-14.7%
COc1cc(/C=C(\C#N)C(N)=O)cc(CSc2nc3ccccc3s2)c1O	-7.6%	?	nt	nt	nt	5.01µM*
CC(=O)N/C(N)=N/c1nc(=O)c2ccccc2s1	3.5%	?	-19.9%	-2.9%	-1.2%	nt
Cc1sc2nc(CN3CCOCC3)nc(N(C)CC(=O)Nc3cccc4ccccc34)c2c1C	nt	-14.8%	nt	nt	nt	nt
COc1ccccc1NC(=O)CC(NCc1ccccc1)C(=O)O (stereo not drawn)	2.0%	-12.4%	11.2µM*	-8.6%	?	?
COc1ccc(-c2noc3c2-c2nc(-c4ccccc4)sc2CC3)cc1	nt	?	-9.9%	?	nt	nt
CC(C)c1noc(-c2cn(C3CCN(C(=O)c4cc5ccccc5[nH]4)C3)nn2)n1 (stereo not drawn)	nt	-5.4%	nt	nt	nt	nt
CNC(=S)N/N=C/c1c(C)c(C(=O)c2ccc(F)cc2)n2ccccc12	-9.4%	35.5µM*	-8.5%	-13.0%	-19.1%	-5.2%
O=[N+]([O-])c1cc(N=Nc2ccc3ccccc3c2)ccc1O	11.2%	99.0%	?	-17.3%	?	3.16µM*
COc1ccc(-c2n[nH]c(=S)n2-c2ccc(C)cc2)cc1OC	?	?	6.31µM*	26.5%	-13.9%	3.98µM*
CCN1CCCC1CNS(=O)(=O)c1cccc(C(F)(F)F)c1 (stereo not drawn)	2.9%	?	0.7%	16.7%	1.6%	44.7µM*
N[C@@H](Cc1cnc[nH]1)C(=O)O	?	-0.9%	nt	nt	nt	5.97µM*!
CC(NC(=O)C1CCCCC1)C12CC3CC(CC(C3)C1)C2 (stereo not drawn)	nt	35.5%	nt	nt	nt	nt
Cc1ccc2nc(Cl)c3cc(C(=O)NC(C)CCc4ccccc4)sc3c2c1 (stereo not drawn)	nt	-0.4%	nt	nt	nt	nt
Cc1ccc(S(=O)(=O)N2CCN3CCCC3C2)cc1 (stereo not drawn)	10.8%	3.5%	-10.9%	20.2%	0.2%	-4.4%
CCCn1c(C(C)Nc2nc(-c3ccc(C)cc3)cs2)nc2ccccc21 (stereo not drawn)	-9.0%	-15.7%	?	-3.2%	?	89.1µM*
Cc1nc2sc(C(c3ccco3)N3CCc4ccccc4C3)c(O)n2n1 (stereo not drawn)	nt	?	56.2µM*	-6.0%	nt	nt
CCn1cc(C(=O)N2C[C@@H](COC)[C@H](c3ccccn3)C2)cn1	nt	45.4%	nt	nt	nt	nt
SMILES	Sfp inh	ALOX12 inh	JMJD2A Tudor inh	HP1b chromo inh	BAZ2B inh	G9a inh
Cn1ncc(Cl)c1C(=O)Nc1cccc(Cl)c1	20µM*	0.0%	89.1µM*	-19.7%	12.6%	2.82µM*
Cc1nn(-c2cccc(Br)c2)c(C)c1[C@@H]1C=C[C@@H](NC(=O)c2cccs2)C1	nt	47.8%	nt	nt	nt	nt
CCOC(=O)C1CCCCN1Cc1cccc(F)c1 (stereo not drawn)	-27.9%	?	22.4µM*	?	50.1µM*	3.55µM*
Cc1ccc(C)c2c(N)c3c(nc12)CCCCC3 (tested in a mixture with another compound)	-1.4%	0.5%	-3.7%	31.1%	-3.6%	44.7µM*
Cc1cccc(C(=O)N2CCN(c3oc(-c4ccco4)nc3C#N)CC2)c1	nt	-57.6%	nt	nt	nt	nt
COCCN=C1Sc2nc3cc(C)c(C)cc3cc2CN1Cc1cccs1	?	-27.9%	18.0%	50.7%	6.7%	8.6%[59 µM]
